Records with an inconclusive call do not appear. Active and inactive are the calls of the source. The calls were made as follows: active = hit-call score of the fitted dose curve at least 0.9, where 1 is the maximum; inconclusive = response in the unintended direction; inactive = score below 0.9.
How the values were obtained:
[1] = molecular target: Estrogen receptor (Homo sapiens) (UniProt P03372); experiment: NVS_NR_hER: NovaScreen (NVS) Nuclear Receptor Binding Assay for human Estrogen Receptor (ER) (AID 2283348)
Chain of Estrogen receptor (Homo sapiens) (P03372 whole entry, looked up, the tested form may be a part): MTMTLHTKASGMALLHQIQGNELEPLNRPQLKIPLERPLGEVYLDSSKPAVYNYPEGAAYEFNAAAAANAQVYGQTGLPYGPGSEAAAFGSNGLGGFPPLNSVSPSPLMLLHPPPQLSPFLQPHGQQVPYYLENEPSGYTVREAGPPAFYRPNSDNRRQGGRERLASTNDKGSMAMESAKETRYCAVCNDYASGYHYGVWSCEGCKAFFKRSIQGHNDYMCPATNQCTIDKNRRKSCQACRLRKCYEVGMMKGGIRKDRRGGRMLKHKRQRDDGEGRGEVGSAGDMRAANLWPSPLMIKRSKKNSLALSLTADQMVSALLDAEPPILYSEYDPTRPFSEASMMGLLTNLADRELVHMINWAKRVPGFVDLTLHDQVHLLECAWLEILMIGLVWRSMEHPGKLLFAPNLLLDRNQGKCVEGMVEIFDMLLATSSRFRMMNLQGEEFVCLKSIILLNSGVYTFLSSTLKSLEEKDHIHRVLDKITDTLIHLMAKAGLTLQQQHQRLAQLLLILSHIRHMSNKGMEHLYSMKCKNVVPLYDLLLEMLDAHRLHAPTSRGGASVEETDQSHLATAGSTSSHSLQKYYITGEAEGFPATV
How it was run: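 Cell-free MCF7-derived ER preparation, specific radioligand displaced by test compound, read by scintillation counting 18 h post-dosing. Duplicate single-point 25 uM screen, then concentration-response confirmation; DMSO baseline.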

[2] = molecular target: Estrogen receptor (Homo sapiens) (UniProt P03372); experiment: OT_ER_ERaERa_1440: Odyssey Thera (OT) 24-hour HEK293T Protein-Complementation Assay for Estrogen Receptor-alpha/-alpha Homodimer (AID 2283349);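 also: hits raise fluorescence above DMSO for agonists and antagonists alike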
How it was run: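 HEK293T, stable ERα LBD (aa 310-547) homodimer PCA; 24 h compound exposure; mean fluorescence intensity (nuclear for agonists, nuclear plus cytoplasmic for antagonists) vs vehicle; positive fitting direction, DMSO baseline.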

[3] = molecular target: Estrogen receptor (Homo sapiens) (UniProt P03372); experiment: OT_ER_ERaERa_0480: Odyssey Thera (OT) 8-hour HEK293T Protein-Complementation Assay for Estrogen Receptor-alpha/-alpha Homodimer (AID 2283351);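 also: rise in fluorescence from reassembled reporter fragments on ERα LBD homodimer in nucleus or whole cell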
How it was run: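 Cells were treated for 8 hours, then imaged on a laser scanning plate cytometer. Complementation of reporter fragments fused to the human ERα ligand-binding domain (residues 310-547) in HEK293T gave fluorescence, and gain of signal over vehicle was fitted.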

[4] = molecular target: Estrogen receptor (Homo sapiens) + Estrogen receptor beta (Homo sapiens) (UniProt P03372+Q92731); experiment: OT_ER_ERaERb_0480: Odyssey Thera (OT) 8-hour HEK293T Protein-Complementation Assay for Estrogen Receptor-alpha/-beta Heterodimer (AID 2283352)
Chain of Estrogen receptor (Homo sapiens) + Estrogen receptor beta (Homo sapiens) (P03372 whole entry, looked up, the tested form may be a part): as above
Chain of Estrogen receptor (Homo sapiens) + Estrogen receptor beta (Homo sapiens) (Q92731 whole entry, looked up, the tested form may be a part): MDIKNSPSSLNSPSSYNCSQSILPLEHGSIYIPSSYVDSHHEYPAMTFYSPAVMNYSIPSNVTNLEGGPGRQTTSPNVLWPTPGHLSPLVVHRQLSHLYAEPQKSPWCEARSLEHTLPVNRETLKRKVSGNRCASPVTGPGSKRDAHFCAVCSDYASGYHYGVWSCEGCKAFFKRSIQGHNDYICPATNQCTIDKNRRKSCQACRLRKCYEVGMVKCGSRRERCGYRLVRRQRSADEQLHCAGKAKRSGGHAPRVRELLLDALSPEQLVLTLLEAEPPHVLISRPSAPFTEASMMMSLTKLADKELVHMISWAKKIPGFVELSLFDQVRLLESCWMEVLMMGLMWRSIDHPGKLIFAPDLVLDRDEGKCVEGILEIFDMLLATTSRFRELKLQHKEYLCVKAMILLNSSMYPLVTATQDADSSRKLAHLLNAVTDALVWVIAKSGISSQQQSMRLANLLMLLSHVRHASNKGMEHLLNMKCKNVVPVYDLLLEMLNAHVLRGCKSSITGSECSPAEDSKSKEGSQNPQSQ
How it was run: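 Fluorescence increase from reconstituted reporter fragments, quantified by laser scanning cytometer, reflects ER-alpha/ER-beta heterodimer formation in human HEK293T cells. Exposure 8 h; positive-direction fitting against DMSO vehicle.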

[5] = molecular target: Androgen Receptor/SRC-1 Co-activator, AR (gene 367) (UniProt P10275); experiment: OT_AR_ARSRC1_0960: Odyssey Thera (OT) 16-hour HEK293T Protein-Complementation Assay for Androgen Receptor/SRC-1 Co-activator (AID 2283353);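 also: actives raise the signal above DMSO so potency reflects increased AR and SRC-1 complex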
Chain of Androgen Receptor/SRC-1 Co-activator, AR (gene 367) (P10275 whole entry, looked up, the tested form may be a part): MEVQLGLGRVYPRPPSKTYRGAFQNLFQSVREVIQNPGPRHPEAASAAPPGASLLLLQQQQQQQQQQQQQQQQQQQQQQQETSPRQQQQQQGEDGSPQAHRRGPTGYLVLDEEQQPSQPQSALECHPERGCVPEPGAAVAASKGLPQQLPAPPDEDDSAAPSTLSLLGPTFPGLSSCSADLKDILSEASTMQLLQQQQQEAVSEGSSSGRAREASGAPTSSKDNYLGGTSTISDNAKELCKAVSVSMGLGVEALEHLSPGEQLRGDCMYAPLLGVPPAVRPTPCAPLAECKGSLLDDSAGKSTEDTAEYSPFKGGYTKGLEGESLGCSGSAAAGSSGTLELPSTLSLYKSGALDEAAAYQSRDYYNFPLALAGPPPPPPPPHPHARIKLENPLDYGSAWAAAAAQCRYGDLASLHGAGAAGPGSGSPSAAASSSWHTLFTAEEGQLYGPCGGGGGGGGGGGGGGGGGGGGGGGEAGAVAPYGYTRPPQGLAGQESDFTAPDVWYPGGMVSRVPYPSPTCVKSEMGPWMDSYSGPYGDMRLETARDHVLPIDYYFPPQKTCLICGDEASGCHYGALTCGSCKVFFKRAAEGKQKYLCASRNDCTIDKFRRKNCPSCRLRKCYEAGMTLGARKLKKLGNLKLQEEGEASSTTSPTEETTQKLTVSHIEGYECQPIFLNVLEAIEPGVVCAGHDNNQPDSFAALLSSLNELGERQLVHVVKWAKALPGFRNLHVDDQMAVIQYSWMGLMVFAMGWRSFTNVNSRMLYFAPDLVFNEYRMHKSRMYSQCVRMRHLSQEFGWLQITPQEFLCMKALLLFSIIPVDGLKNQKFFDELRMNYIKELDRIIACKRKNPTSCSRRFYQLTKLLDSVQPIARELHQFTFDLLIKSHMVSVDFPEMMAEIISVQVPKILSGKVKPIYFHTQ
How it was run: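 Stable HEK293T line carries AR and SRC-1 each linked to a Venus fragment; chemicals are applied for 16 h, cells imaged at two wavelengths, and the 488 nm nucleus/cytoplasm ratio is taken as the signal, rising relative to DMSO.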

In the case of `CCNC(=S)NCC`, the outcome [1] is reported as “inactive”, the outcome [2] is reported as “inactive” and the outcome [3] is reported as “inactive”. For the same molecule, the outcome [4] was “inactive”.
With `CC(C)N(c1ccccc1)C(C)C` the outcome [2] was “inactive”, the outcome [3] was “inactive” and the outcome [4] was “inactive”.
`CC(=O)c1ccc(O)cc1` was tested, and the outcome [2] was “inactive”, the outcome [3] was “inactive” and the outcome [4] was “inactive”.
With `CNC(=C[N+](=O)[O-])NCCSCc1ccc(CN(C)C)o1` the outcome [2] was “inactive”, the outcome [3] was “inactive” and the outcome [4] was “inactive”.
With `CCCO` the outcome [2] was “inactive”, the outcome [3] was “inactive” and the outcome [4] was “inactive”.
For `C=CCCCCCCCCC(=O)OCC`, the outcome [2] was “inactive”, the outcome [3] was “inactive” and the outcome [4] was “inactive”.
For `CCCC(O)C(CC)CO` (stereo not drawn), the outcome [2] was “inactive”, the outcome [3] was “inactive” and the outcome [4] was “inactive”.
`CCCCCCCCCCOC(=O)c1ccccc1C(=O)OCCCCCCCC` was tested, and the outcome [2] was “inactive”, the outcome [3] was “inactive” and the outcome [4] was “inactive”. The outcome [5] was “inactive”.
In the case of `CC1COC(=O)O1` (stereo not drawn), the outcome [2] is reported as “inactive”, the outcome [3] is reported as “inactive” and the outcome [4] is reported as “inactive”. The outcome [5] was “inactive”.
For `c1ccc(Cc2ccccc2)cc1`, the outcome [2] was “inactive”, the outcome [3] was “inactive” and the AC50 [4] was 50 µM (active).
`CC(=O)Nc1cc(S(=O)(=O)O)cc2cc(S(=O)(=O)O)c(N=Nc3ccccc3)c(O)c12` was tested, and the outcome [2] was “inactive”, the outcome [3] was “inactive” and the outcome [4] was “inactive”.
For `CCC(C)COC(=O)CC(C)C` (stereo not drawn), the outcome [2] was “inactive”, the outcome [3] was “inactive” and the outcome [4] was “inactive”.
With `COc1ccc2[nH]cc(CCNC(C)=O)c2c1` the outcome [2] was “inactive”, the outcome [3] was “inactive” and the outcome [4] was “inactive”.
For `CCCCOCCOCCO`, the outcome [2] was “inactive”, the outcome [3] was “inactive” and the outcome [4] was “inactive”.
For `C=CC(C)CCCC(C)(C)O` (stereo not drawn), the outcome [2] was “inactive”, the outcome [3] was “inactive” and the outcome [4] was “inactive”.
For `COC(=O)c1ccc(C(=O)OC)cc1`, the outcome [2] was “inactive”, the outcome [3] was “inactive” and the outcome [4] was “inactive”.
For `CCCCN(CCCC)CCCCCCN(CCCC)CCCC`, the outcome [2] was “inactive”, the outcome [3] was “inactive” and the outcome [4] was “inactive”.
For `CCC(C)(CCCC(C)C)OC(C)=O` (stereo not drawn), the outcome [2] was “inactive”, the outcome [3] was “inactive” and the outcome [4] was “inactive”.
With `OC[C@H]1O[C@@H](O[C@H]2[C@H](O)[C@@H](O)[C@H](O)O[C@@H]2CO)[C@H](O)[C@@H](O)[C@H]1O` the outcome [2] was “inactive”, the outcome [3] was “inactive” and the outcome [5] was “inactive”.
In the case of `CCCCCCCCCO`, the outcome [2] is reported as “inactive”, the outcome [3] is reported as “inactive” and the outcome [4] is reported as “inactive”.
With `CCCO[Si](OCCC)(OCCC)OCCC` the outcome [2] was “inactive”, the outcome [3] was “inactive” and the AC50 [4] was 38.3 µM (active).
`CN(C)C` was tested, and the outcome [2] was “inactive”, the outcome [3] was “inactive” and the outcome [4] was “inactive”.
`[Na+]` was tested, and the outcome [2] was “inactive”, the outcome [3] was “inactive” and the outcome [4] was “inactive”.
In the case of `CN(C)C(=O)Nc1ccccc1`, the outcome [2] is reported as “inactive”, the outcome [3] is reported as “inactive” and the outcome [4] is reported as “inactive”.
In the case of `CC(=O)C1=C(C)[C@@H]2C[C@@]3(C1)[C@H](C)CC[C@H]3C2(C)C`, the AC50 [2] is reported as 72.1 µM (active), the AC50 [3] is reported as 21.6 µM (active) and the AC50 [4] is reported as 12.4 µM (active).

From PubChem BioAssay (EPA / NIEHS)
